# ARNT TACC3 PPI: disrupts binding between human ARNT and TACC3; Q9Y6A5; AlphaScreen His-ARNT PAS-B/GST-TACC3 binding, luminescence; TACC3 fragment carries E629A point mutation; inhibition, % at 9.99 µM; hit rate 0.66% among 390,000; AID 623870;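 active means mean inhibition of replicates at least 50% and at least half of replicates each reaching 50%; inconclusive means half or more replicates reach 50% but mean below 50%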;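 further: 0% = complete ARNT plus TACC3 wells and 100% = ARNT alone without TACC3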
# HSP90 inh: blocks HSP90-mediated luciferase refolding in reticulocyte lysate. AID 1789. Rabbit reticulocyte lysate, luciferase refolding luminescence, 3 h. inhibition, % at 5.6 µM. hit rate 0.91% among 290,000;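 active means inhibition above the screen-wide mean plus 3 SD, computed separately per campaign, cut at about 16% in these data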;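 further: 0% = DMSO wells and 100% = 60 µM geldanamycin wells; inhibitors lower the luminescence because luciferase stays unfolded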
# HSF1 inh: HSF1 inhibition; AID 2098; NIH3T3-HGL HSE-luciferase, MG132-induced, luminescence 8 h; stronger effect = lower value; activity change, negative = inhibition, % at 7.5 µM (by protocol); hit rate 0.77% among 300,000;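 active means more than half of replicate wells show activity change below -50%, luminescence cut by over half; inconclusive means some wells, but at most half, below -50%; inactive means no replicate well below -50%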;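 further: luciferase reports HSF-1 transcriptional activity via heat shock element; 0% = median of DMSO wells and -100% = zero luminescence signal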
# HSF-1 act: increases HSF-1 driven luciferase reporter signal. NIH3T3-HGL HSF-1 luciferase reporter, MG132, 8 h; 100% = twice DMSO control signal. activation, % at 9 µM. hit rate 1.7% among 300,000;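 active means mean replicate activation of at least 50% with a set share of replicates each reaching 50%; inconclusive means only one of those two conditions met; inactive means mean below 50% and too few replicates reaching it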;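 further: 0% = median of the neutral control wells and 100% = twice that signal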
# HIF activator: HIF pathway transcriptional activation; hit rate 0.32% among 300,000; U2OS HRE-luciferase reporter, luminescence; normalized: DMSO 0%, desferrioxamine 100%; activation, % at 7.5 µM (by protocol); AID 1910;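 active means mean activation of at least 10% of the iron chelator positive control signal, with at least half of replicates also reaching 10%; inconclusive means mean and replicate majority disagree about reaching 10%; inactive means mean and most replicates under 10%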
# * hit, by the source's call; ? = inconclusive; nt = not tested or not shown. An excerpt weighted towards active compounds, which were near 3.1% of everything screened.
SMILES,ARNT TACC3 PPI,HSP90 inh,HSF1 inh,HSF-1 act,HIF activator
O=[N+]([O-])c1ccc2nc(-c3ccccc3)n(OCc3ccc(Cl)cc3)c2c1,6,-4,17,59*,2
COc1ccc(S(=O)(=O)NCCC(=O)NCc2cccs2)cc1,-2,-1,-70*,-77,0
COCC(=O)Nc1ccc2c(c1)C(=O)N(C)[C@@H]1CC[C@@H](CC(=O)Nc3cn(C)nc3C)O[C@H]1CO2,7,nt,nt,nt,nt
CCCCOc1ccc(C2C(=O)N(C3CCCCC3)CC(=O)N2CC2CCCO2)cc1 (configuration not stated),3,1,-54*,-63,-1
Cc1ccc(S(=O)(=O)N2CCN(S(=O)(=O)N3CCC(C)CC3)CC2)c(C)c1,-3,1,-5,-12,0
Cc1scc(C(=O)NCc2ccco2)c1-c1ccccc1,5,3,28,63*,0
Cc1ccc(N(C)C(=O)CN(C)S(=O)(=O)c2ccc3c(c2)n(C)c(=O)c(=O)n3C)cc1,-1,5,-91*,-93,-1
CCOC(=O)c1c(NC(=O)c2nn(CC)cc2Br)c(C#N)nn1-c1ccccc1,-2,3,24,52*,-1
C[C@H](CO)N1C[C@H](C)[C@H](CN(C)C(=O)CC2CC2)Oc2cc(C3=CCCC3)ccc2S1(=O)=O,2,nt,nt,nt,nt
CO[C@H]1CN(C)C(=O)c2ccc(NS(=O)(=O)c3cn(C)cn3)cc2OC[C@H](C)N(CCC(F)(F)F)C[C@H]1C,-8,nt,nt,nt,nt
COc1cccc(-n2cnc3sc(-c4ccccc4)cc3c2=O)c1,-4,nt,24,54*,2
CN(C)CC(=O)Nc1ccc2c(c1)[C@H]1C[C@H](CC(=O)NC3CCCC3)O[C@H](CO)[C@H]1O2,-6,nt,nt,nt,nt
O=C(Nc1cc(Cl)ccc1O)c1snnc1-c1ccccc1,3,-3,-1,-7,-1
CCOC(=O)c1c(NC(=S)N2CCOCC2)sc2c1CCN(C(=O)OCC)C2,nt,5,33,28,-3
COc1cccc(NC(=O)N(C)C[C@H]2Oc3cc(C#Cc4ccccc4)ccc3S(=O)(=O)N([C@@H](C)CO)C[C@H]2C)c1,4,nt,nt,nt,nt
CCCCN1C(=O)/C(=C2\SC(N3CCCCC3)=NC2=O)c2ccccc21,3,0,36,51*,2
COc1ccc(NC(=O)N(C)C[C@H]2OCCCC[C@@H](C)Oc3ccc(NC(=O)Cc4ccccc4)cc3C(=O)N([C@H](C)CO)C[C@@H]2C)cc1,6,nt,nt,nt,nt
COc1ccccc1N1CCN(/N=C\c2ccccc2)CC1,11,2,-3,24,6
CC(C)NC(=O)N(C)C[C@H]1Oc2ccc(NC(=O)Cc3cn(C)c4ccccc34)cc2C(=O)N([C@@H](C)CO)C[C@H]1C,-2,nt,nt,nt,nt
COc1ccc(N2C(=O)C(Cl)=C(Oc3cccc(OC)c3)C2=O)cc1,-8,-1,70,136*,0
CN(C)CCNc1nc2sc3c(c2c(=O)n1-c1ccccc1)CCCCC3,4,0,14,50*,0
COc1ccc(NC(=O)c2csc3c2CCCCC3)c(OC)c1,4,0,-3,29,1
Cc1ccc(/C=C2\Sc3ccccc3C2=O)s1,6,-2,-2,30,2
Cc1c(C(=O)N/N=C/c2ccncc2)nnn1-c1nonc1N,-6,nt,nt,nt,nt
O=Cc1ccc(-c2nc3ccccc3s2)o1,nt,13,36,63*,1
SMILES,ARNT TACC3 PPI,HSP90 inh,HSF1 inh,HSF-1 act,HIF activator
C[C@@H]1CN([C@@H](C)CO)C(=O)c2cc(NC(=O)Cc3ccccc3)ccc2O[C@@H](C)CCCCO[C@@H]1CN(C)C(=O)Nc1cccc2ccccc12,2,nt,nt,nt,nt
CSc1ccc(C2NC(=O)c3ccccc3N2)cc1 (configuration not stated),-7,nt,45,69*,4
COCC(=O)N(C)C[C@@H]1Oc2ncc(-c3ccccc3F)cc2C(=O)N([C@@H](C)CO)C[C@H]1C,-1,nt,nt,nt,nt
COc1ccccc1-c1cc(C(F)(F)F)nc(S(=O)(=O)CCCC(=O)N2CCCCC2C)n1 (configuration not stated),0,1,82,79*,11*
C[C@H](CO)N1C[C@H](C)[C@@H](CN(C)Cc2ccncc2)Oc2cc(C#CC(C)(C)O)ccc2S1(=O)=O,-9,nt,nt,nt,nt
NNc1nc(-c2ccccc2)cc(-c2ccc(Br)cc2)n1,11,2,1,9,-1
O=C(Nc1nnc(C2=COCCO2)o1)c1ccc([N+](=O)[O-])cc1,41*,-3,9,-15,0
C[C@@H]1CCCCO[C@H](CN(C)CC2CCCCC2)[C@H](C)CN([C@H](C)CO)C(=O)c2cc(NS(=O)(=O)c3cccs3)ccc2O1,0,nt,nt,nt,nt
CC(=O)N(C)C[C@@H]1Oc2cc(-c3ccc(C#N)cc3)ccc2S(=O)(=O)N([C@@H](C)CO)C[C@H]1C,2,nt,nt,nt,nt
C[C@H](CO)N1C[C@H](C)[C@H](CN(C)C(=O)CN(C)C)Oc2ncc(-c3ccc(C#N)cc3)cc2C1=O,-5,nt,nt,nt,nt
O=C(/C=C/Nc1ccccc1)c1ccccc1,10,-1,45,88*,2
Cc1ccc(OCC(=O)O/N=C(\N)c2ccccn2)cc1C,nt,2,62,108*,3
Oc1c(Br)cc(Br)cc1C=Nc1ccc2c(c1)OCCO2,-6,-2,-79*,-80,-1
Cc1ccc(C)c(NC(=O)COc2coc(CN3CCc4ccccc4C3)cc2=O)c1,0,nt,-51*,-62,0
CCC(=O)Nc1ccc(C(=O)N/N=C/c2ccccc2[N+](=O)[O-])cc1,-10,0,15,-3,1
Cc1cc(C)c(C(=O)/C=C/c2cccc3ccccc23)c(=O)[nH]1,-10,5,65,84*,-2
Cc1ccc2[nH]cc(CCNC(=O)c3ccco3)c2c1,nt,-5,-68*,-76,0
COc1ccc(C(C(=O)NC2CCCCC2)N(C(=O)CCl)c2cccc(Cl)c2)cc1 (configuration not stated),-7,1,-90*,-90,-1
O=S(=O)(N1CCCCC1)n1nnc2ccccc21,-6,-1,-53*,-64,0
COc1ccc2nc(NC(=O)c3ccccc3C(=O)O)sc2c1,-9,-2,0,2,-6
COc1ccc(OC)c(C(=O)/C=C/c2ccccc2C(F)(F)F)c1,-10,3,159,212*,1
Cn1c(=O)c2c(nc(SCCCC#N)n2Cc2c(F)cccc2Cl)n(C)c1=O,4,0,5,11,-1
C[C@H]1CN([C@@H](C)CO)C(=O)c2cc(NC(=O)Cc3cn(C)c4ccccc34)ccc2O[C@H]1CN(C)Cc1ccc(C(F)(F)F)cc1,-5,nt,nt,nt,nt
O=C(N/N=C/c1ccccc1)c1ccc2c(c1)OCO2,-3,16*,10,26,3
C[C@H]1CN([C@@H](C)CO)C(=O)c2cc(-c3ccccc3F)cnc2O[C@H]1CN(C)C(=O)C1CC1,0,nt,nt,nt,nt
CCOC(=O)c1c(NC(=O)CSc2nnc(-c3c[nH]c4ccccc34)n2C)sc2c1CCCC2,-4,0,-56*,-65,0
Cn1c(COc2ccccc2O)[n+](C)c2ccccc21,-2,3,-4,-5,0
O=[N+]([O-])c1ccc(S(=O)(=O)c2ccccc2)nc1,-3,4,-96*,-96,-1
Cc1cc(C(=O)Nc2cccc3c2O[C@@H](CN(C)CC2CCCCC2)[C@H](C)CN([C@H](C)CO)C3=O)n(C)n1,-8,nt,nt,nt,nt
